The values that follow come from PubChem BioAssay (NCI).

Structures are written as SMILES. About 83,000 compounds went through this panel and 20% of them were active in at least one assay; those are over-represented in the sample as a whole.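 Percent growth is the endpoint: 0 to 100 indicates growth inhibition (40 means 60% inhibition), 0 means no net growth, and negative values indicate cell death.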 Values without a mark were called inactive. Calls of active or inactive are those of the source. The calls were made as follows: active = growth percent below 10; inactive = the rest.

Among the test systems are RPMI-8226 leukemia; OVCAR-8 ovarian; OVCAR-5 ovarian; OVCAR-4 ovarian; SK-OV-3 ovarian; IGROV1 ovarian; OVCAR-3 ovarian; HS 578T breast; NCI/ADR-RES ovarian; T-47D breast.
What all share (assay): NCI-60 one-dose screen, 48 h (100 = growth as untreated, 0 = no growth, -100 = all killed)
Common to all, as to conditions: 10 µM unless noted

As to `CCn1c(-c2nonc2Nc2ccc(OC)cc2)nc2ccccc21`, the growth is 117% with RPMI-8226 leukemia; 102% with OVCAR-8 ovarian; 107% in the assay on OVCAR-5 ovarian; 101% in the assay with OVCAR-4 ovarian; 111% in the assay on SK-OV-3 ovarian; 106% in the assay with IGROV1 ovarian. The growth was 112% in the assay on OVCAR-3 ovarian, 96.7% with HS 578T breast, 96% with NCI/ADR-RES ovarian and 97.3% in the assay on T-47D breast.
For the molecule `Nc1n[nH]c2ccc([C@@H]3Nc4ccc5[nH]ncc5c4[C@H]4[C@H]5CCC(C5)[C@H]43)cc12`, the growth with RPMI-8226 leukemia is 17.4%; with OVCAR-8 ovarian, 24.3%; with OVCAR-5 ovarian, 34.9%; in the assay with OVCAR-4 ovarian it was 47.6%; in the assay with SK-OV-3 ovarian, 50.6%; in the assay on IGROV1 ovarian, 24.2%. For the same molecule, the growth is -10.1% (active) in the assay with OVCAR-3 ovarian, 5.8% (active) in the assay on HS 578T breast, 5.44% (active) in the assay on NCI/ADR-RES ovarian and 73.6% in the assay with T-47D breast.
Consider `COc1ccc(Br)c(/C=C2\SC(=Nc3ccc(O)cc3)NC2=O)c1`, for which the growth with RPMI-8226 leukemia was 51.7%; in the assay with OVCAR-8 ovarian, 98%; with OVCAR-5 ovarian, 104%; with OVCAR-4 ovarian, 83%; in the assay with SK-OV-3 ovarian, 89.9%; in the assay on IGROV1 ovarian, 94.3%. For the same molecule, the growth in the assay with OVCAR-3 ovarian was 102%; with NCI/ADR-RES ovarian it was 106%; in the assay with T-47D breast, 68.5%.
As for `COc1ccc(-n2c(C(O)c3ccccc3)nn(CN3CCOCC3)c2=S)cc1` (stereo not given), the growth in the assay with RPMI-8226 leukemia is 88.9%; in the assay with OVCAR-8 ovarian, 107%; in the assay with OVCAR-5 ovarian it was 101%; in the assay with OVCAR-4 ovarian, 96.1%; with SK-OV-3 ovarian, 101%; with IGROV1 ovarian, 96.6%. In addition, the growth with OVCAR-3 ovarian is 124%; in the assay on HS 578T breast it was 93.3%; in the assay with NCI/ADR-RES ovarian, 107%; in the assay on T-47D breast it was 90.4%.
On to `CC(=O)SC1CC(=O)C=C2CCC3C4CCC(=O)OC4(C)CCC3C21C` (stereo not given), for which the growth with RPMI-8226 leukemia was 103%; with OVCAR-8 ovarian it was 98.9%; in the assay with OVCAR-5 ovarian, 99.7%; in the assay on OVCAR-4 ovarian it was 122%; with SK-OV-3 ovarian, 113%; in the assay with IGROV1 ovarian, 147%. The growth in the assay with OVCAR-3 ovarian is 106%; with NCI/ADR-RES ovarian it was 110%; in the assay with T-47D breast, 122%.
Take `COc1cc([C@@H]2NC(=O)NC(C)=C2C(=O)Nc2nc(-c3ccc(Cl)cc3)cs2)ccc1O`: the growth is 111% in the assay on RPMI-8226 leukemia; 102% with OVCAR-8 ovarian; 100% in the assay on OVCAR-5 ovarian; 90.5% with OVCAR-4 ovarian; 87.8% with SK-OV-3 ovarian; 96.6% with IGROV1 ovarian. Further, the growth in the assay with OVCAR-3 ovarian is 111%; in the assay on HS 578T breast, 101%; in the assay with NCI/ADR-RES ovarian it was 97.2%; in the assay with T-47D breast, 77.1%.
As to `O=C(COc1cc(O)c2c(=O)cc(-c3ccccc3)oc2c1)Nc1ccccc1`, the growth in the assay on RPMI-8226 leukemia was 93.3%; with OVCAR-8 ovarian, 87.2%; in the assay on OVCAR-5 ovarian, 98.1%; in the assay on OVCAR-4 ovarian it was 78.9%; in the assay on SK-OV-3 ovarian, 107%; with IGROV1 ovarian it was 99.1%. The growth with OVCAR-3 ovarian is 106%; in the assay with HS 578T breast, 80.3%; with NCI/ADR-RES ovarian, 88.9%; in the assay with T-47D breast it was 94.3%.
`COc1cc(C(=O)O/N=C(\N)Cc2cccc3ccccc23)cc(OC)c1OC`: the growth was -36.4% (active) with RPMI-8226 leukemia; 1.62% (active) with OVCAR-8 ovarian; 48% in the assay with OVCAR-5 ovarian; 66.8% with OVCAR-4 ovarian; 69.2% in the assay with SK-OV-3 ovarian; 46.9% in the assay with IGROV1 ovarian. For the same molecule, the growth with OVCAR-3 ovarian was 6.38% (active); in the assay on HS 578T breast it was 26%; in the assay on NCI/ADR-RES ovarian, 59.8%; with T-47D breast, -73.1% (active).
On to `CC1=C(C(=O)OCC2CCN(C(=O)OC(C)(C)C)CC2)[C@H](c2cccc(Br)c2)C2=C(CC(C)(C)CC2=O)N1`, for which the growth was 18.6% in the assay on RPMI-8226 leukemia; 21.7% in the assay with OVCAR-8 ovarian; 64.8% in the assay with OVCAR-5 ovarian; 40% in the assay on OVCAR-4 ovarian; 56% in the assay with SK-OV-3 ovarian; 35.9% in the assay with IGROV1 ovarian. Also, the growth in the assay on OVCAR-3 ovarian was 30.9%; in the assay with HS 578T breast, 53.5%; with NCI/ADR-RES ovarian, 25.3%; in the assay with T-47D breast it was 22%.
As for `CCCCCCCCCCOC(=O)c1ccccc1C(=O)OCCCC`, the growth was 101% in the assay on RPMI-8226 leukemia; 109% in the assay on OVCAR-8 ovarian; 103% with OVCAR-5 ovarian; 115% in the assay with OVCAR-4 ovarian; 114% in the assay on SK-OV-3 ovarian; 118% in the assay with IGROV1 ovarian. Moreover, the growth in the assay with OVCAR-3 ovarian is 106%; with HS 578T breast, 118%; in the assay with NCI/ADR-RES ovarian, 107%; in the assay on T-47D breast, 106%.
For `Cc1sc2ncnc(Sc3nc4ccccc4[nH]3)c2c1C`, the growth was -27.1% (active) with RPMI-8226 leukemia; -66.1% (active) with OVCAR-8 ovarian; -58.6% (active) in the assay with OVCAR-5 ovarian; -15.4% (active) with OVCAR-4 ovarian; -23.1% (active) in the assay on SK-OV-3 ovarian; -76.5% (active) in the assay with IGROV1 ovarian. In addition, the growth in the assay on OVCAR-3 ovarian was -86.1% (active); in the assay with HS 578T breast, -27.5% (active); in the assay with NCI/ADR-RES ovarian, 20.1%; with T-47D breast, -55.4% (active).
In the case of `CN(C)CCCNCc1ccc(-c2ccc(F)c(Cl)c2)o1`, the growth in the assay on RPMI-8226 leukemia was -26.3% (active); in the assay with OVCAR-8 ovarian it was 59.3%; in the assay on OVCAR-5 ovarian it was 65.3%; with OVCAR-4 ovarian, 59.6%; in the assay with SK-OV-3 ovarian, 73.1%; with IGROV1 ovarian, 31.6%. Besides, the growth in the assay on HS 578T breast is 57.6%; with NCI/ADR-RES ovarian, 53.8%; with T-47D breast, 23.2%.
Take `NNC(=O)CNC(=O)Nc1n[nH]c(=S)s1`: the growth was 93% in the assay on RPMI-8226 leukemia; 104% in the assay on OVCAR-8 ovarian; 97.6% in the assay with OVCAR-5 ovarian; 117% with OVCAR-4 ovarian; 99.8% in the assay on SK-OV-3 ovarian; 108% in the assay on OVCAR-3 ovarian. The growth with HS 578T breast was 90.9%; with NCI/ADR-RES ovarian it was 104%; in the assay on T-47D breast it was 101%.
With `O=C(Nc1ccc(I)cc1F)c1cc(F)ccc1O`, the growth was -33.8% (active) in the assay with RPMI-8226 leukemia; 6.16% (active) with OVCAR-8 ovarian; 23.6% in the assay on OVCAR-5 ovarian; 12.4% with OVCAR-4 ovarian; -6.45% (active) in the assay with SK-OV-3 ovarian; 12.7% with IGROV1 ovarian. Besides, the growth in the assay with OVCAR-3 ovarian is 6.68% (active); with NCI/ADR-RES ovarian, 4.19% (active); in the assay with T-47D breast, -12.4% (active).
